# Article PMC4336329 (PLoS ONE, 2015)
# Among all 310,000 compounds or so, about 14,000 (4.5%) showed an effect of 50% or more. Effects have a minus sign here. The list comes from a sample in which strong results are over-represented; it also holds similar structures and randomly drawn compounds.
# Biological target: human ether-à-go-go-related gene (hERG) potassium channel (human, UniProt Q12809)
# Assay: primary screen, population patch clamp on CHO cells stably expressing hERG; higher = less effect of the substance
# 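Further: peak tail current of the secondary pulse compared with the same well before compound.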
# Sequence of human ether-à-go-go-related gene (hERG) potassium channel (Q12809 whole entry, looked up): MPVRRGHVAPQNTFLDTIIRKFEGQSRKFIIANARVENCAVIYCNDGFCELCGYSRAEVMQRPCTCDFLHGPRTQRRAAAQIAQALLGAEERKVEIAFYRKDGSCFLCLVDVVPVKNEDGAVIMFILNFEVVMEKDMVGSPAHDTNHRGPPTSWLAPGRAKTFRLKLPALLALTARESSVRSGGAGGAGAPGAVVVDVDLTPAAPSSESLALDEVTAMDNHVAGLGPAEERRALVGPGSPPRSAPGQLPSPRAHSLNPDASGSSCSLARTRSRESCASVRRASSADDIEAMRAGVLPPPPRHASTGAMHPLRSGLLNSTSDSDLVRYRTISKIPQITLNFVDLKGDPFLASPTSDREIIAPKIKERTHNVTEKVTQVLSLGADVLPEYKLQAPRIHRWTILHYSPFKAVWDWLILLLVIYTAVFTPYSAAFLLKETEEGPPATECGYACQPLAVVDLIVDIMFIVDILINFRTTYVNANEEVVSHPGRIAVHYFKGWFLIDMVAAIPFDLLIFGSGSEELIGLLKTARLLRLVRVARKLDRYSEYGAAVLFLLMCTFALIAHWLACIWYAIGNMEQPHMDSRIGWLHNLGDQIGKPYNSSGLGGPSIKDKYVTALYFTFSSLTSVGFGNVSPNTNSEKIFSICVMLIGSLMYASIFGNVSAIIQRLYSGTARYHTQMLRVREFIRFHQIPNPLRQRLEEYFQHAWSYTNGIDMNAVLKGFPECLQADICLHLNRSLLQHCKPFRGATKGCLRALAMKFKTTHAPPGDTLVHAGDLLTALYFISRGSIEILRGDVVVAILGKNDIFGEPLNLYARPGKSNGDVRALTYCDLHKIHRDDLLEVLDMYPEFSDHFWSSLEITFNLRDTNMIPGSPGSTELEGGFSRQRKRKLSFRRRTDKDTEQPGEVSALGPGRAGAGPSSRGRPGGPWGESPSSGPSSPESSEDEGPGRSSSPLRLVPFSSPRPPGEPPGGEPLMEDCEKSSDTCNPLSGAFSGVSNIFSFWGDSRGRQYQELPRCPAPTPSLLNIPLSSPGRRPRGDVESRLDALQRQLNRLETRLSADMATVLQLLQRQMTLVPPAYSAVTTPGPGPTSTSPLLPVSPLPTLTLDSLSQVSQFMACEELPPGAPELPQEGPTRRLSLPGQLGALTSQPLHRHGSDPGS
row,SMILES,"hERG current change (%, negative = inhibition) at 10uM [%]"
1,Cc1ccc(-n2cc(CNCCn3nc(C)cc3C)c(-c3ccc(F)cc3)n2)cc1,-50.8
2,CCN(CC(=O)Nc1ccc(NC(C)=O)cc1)C(=O)c1cccc2ccccc12,1.23
3,COc1ccc(NC(=O)CN2CCN(S(=O)(=O)c3ccc(Cl)cc3)CC2)cc1Cl,-0.308
4,O=C(COC(=O)c1ccc(F)cc1F)Nc1cccnc1Cl,-56.3
5,O=C(N/C(=C/C=C/c1ccccc1)C(=O)N1CCOCC1)c1ccccc1Cl,-16.6
6,Cc1cccc(NC(=O)c2ccc3nc(N4CCOCC4)sc3c2)c1C,-34.7
7,CN(C)/C=C/C(=O)c1ccc(C(F)(F)F)cc1F,15.3
8,COc1cc(OC)c(NC(=O)CN(C)S(=O)(=O)c2ccc(-c3ccc(=O)[nH]n3)s2)cc1Cl,-56.5
9,COc1cc(C(=O)OCCCN2CCCN(CCCOC(=O)c3cc(OC)c(OC)c(OC)c3)CC2)cc(OC)c1OC.Cl,-67.8
10,CCOC(=O)c1ccc(NC(=S)N(CCCN2CCCCCC2)Cc2ccco2)cc1,-73.7
11,O=C(CCC1CCCN(Cc2ccc(O)c(Cl)c2)C1)NCc1ccccc1F (stereo not shown),-43.2
12,c1ccc(N2CCN(c3nc4ccccc4[nH]3)CC2)nc1,-64.4
13,O=C(O)CCn1cc(/C=C2\SC(=S)NC2=O)c(-c2ccccc2)n1,21.8
14,O=C(CSc1n[nH]c(=O)n1-c1cccnc1)N1CCOCC1,12
15,Cl.N=c1c2c(n(Cc3ccc(Cl)cc3)c3c1CCC3)CCC2,-2.06
16,CC1CCN(CC(=O)Nc2cccc(C(=O)Nc3cccc(C(F)(F)F)c3)c2)CC1,-37.3
17,COc1cccc(-c2nnc(SCC(=O)NCc3ccc4c(c3)OCO4)n2Cc2ccco2)c1,-49.7
18,CCCNC(=O)CCc1c(C)nc2c(c(C)nn2-c2ccccc2)c1C,0.304
19,O=C(Cn1c(=O)c2cccn2c2ccc(F)cc21)NCCCN1CCN(c2ccccc2F)CC1,-50.5
20,CCCNC(=O)C1CCN(S(=O)(=O)c2cccc3nonc23)CC1,-3.97
21,COc1cc(/C=N/NC(=O)CNC(=O)c2ccco2)ccc1O,7.95
22,CN(C)C(=O)N1CCNCC1.Cl,12.8
23,CCc1ccc(CN2CCC(N3CCC(C(=O)N4CCCC4)CC3)CC2)o1,-70
24,CC(=O)Nc1nc2ccccc2n1CCN1CCOCC1,0.217
25,CCN(CC)S(=O)(=O)c1cc(C(=O)Nc2ccncc2)ccc1Cl,-66.3
26,Cc1nonc1OC(C)CNc1ccc([N+](=O)[O-])cc1 (stereo not shown),-58.7

row,SMILES,"hERG current change (%, negative = inhibition) at 10uM [%]"
1,Cc1ccc(C(=O)c2c3ccc([N+](=O)[O-])cc3[n+]([O-])n2CCCC(N)=O)cc1,-36.6
2,CN1C(=O)CC(c2ccccc2)C1=O (stereo not shown),3.18
3,COc1cccc(CC(=O)Nc2nc3ccccc3[nH]2)c1,10.7
4,Cc1ccccc1C(=O)Nc1ccccc1N1CCCCC1,8.11
5,Cc1cc(S(=O)(=O)NCCc2ccccc2)ccc1-n1cnnn1,-17.1
6,CCc1nc2cc([N+](=O)[O-])c([N+](=O)[O-])cc2[nH]1,-14.5
7,Cc1ccc(NC(=O)C2CCCN(S(=O)(=O)c3ccc4[nH]c(=O)ccc4c3)C2)c(C)c1 (stereo not shown),3.65
8,CCC(=O)Nc1ccc(C(=O)Nc2cccnc2)cc1,-0.52
9,Cc1nc2ccccc2c(=O)n1-c1ccc([N+](=O)[O-])cc1,7.26
10,COc1ccc(/C=N/N2C(=O)C3C4C=CC(C4)C3C2=O)cc1[N+](=O)[O-] (stereo not shown),-6.14
11,O=C(CCC(=O)N1CCOCC1)NCc1cccc(C(F)(F)F)c1,-0.171
12,CCCCCCc1cc2cc(-c3nnc(-c4ccccc4)o3)c(=O)oc2cc1O,5.15
13,COC(=O)c1[nH]c2cccc(C)c2c1NC(=O)CN1CCN(C(=O)c2ccco2)CC1,-16.9
14,CC(=O)c1cnc2nc(SCc3ccccc3)nn2c1C,0.852
15,Cc1cccc(Sc2nc(-c3ccccc3)ncc2C(=O)O)c1,11.7
16,CCN1C(=O)[C@H]2[C@@H](c3ccc(-c4ccc(OC)cc4)cc3)N[C@@](Cc3ccccc3)(C(=O)OC)[C@H]2C1=O.O=C(O)C(F)(F)F,3.09
17,CCOc1ccc(NC(=S)NCCN2CCN(Cc3ccccc3)CC2)cc1,-62.3
18,CCOC(=O)C(NC(C)=O)C(=O)Nc1ccc(C)cc1C (stereo not shown),15.7
19,CCN(Cc1ccncc1)C(=O)c1cc(COc2ccc(F)cc2Cl)on1,-44
20,CN1CCN(c2ccc([N+](=O)[O-])c3cccnc23)CC1,-41.5
21,CC1CC(C)CN(CC(O)COCc2ccccc2)C1.Cl (stereo not shown),-7.79
22,CCOC(=O)C1CCCN(Cc2cc(=O)oc3cc(C)c(C)cc23)C1 (stereo not shown),-19.3
23,COCCNC(=O)CSc1cc(=O)n(C)c2cc(Cl)ccc12,2.04
24,Cc1cccc(OCC(=O)NCC(=O)n2nc(C)cc2C)c1,10.5
25,COc1ccc(CN2C3CCC2CC(NC(=O)c2cc(OC)c(OC)c(OC)c2)C3)cc1 (stereo not shown),-31.6
26,COC(=O)C1=C(N)Oc2cc(C)n(Cc3ccco3)c(=O)c2C1c1cccc(Cl)c1 (stereo not shown),-5.24
